# Test results reported in ChEMBL document CHEMBL3433997, “St. Jude Leishmania screening dataset” (2016).
# What was measured:
# Type in all cases: functional
# [1] = biological target: Solute carrier family 2, facilitated glucose transporter member 1 (Homo sapiens) (UniProt P11166); experiment: ST_JUDE_LEISH: Cytotoxicity at 2uM final concentration against transgenic Leishmania Mexicana promastigotes LmGLUT1 that are glucose transport deficient and complemented with the human glucose transporter GLUT1. Activity is measured by DNA content using SYBR green in vitro
# [2] = biological target: Hexose transporter 1 (Plasmodium falciparum) (UniProt O97467); experiment: ST_JUDE_LEISH: Cytotoxicity at 2uM final concentration against transgenic Leishmania Mexicana promastigotes LmPfHT that are glucose transport deficient and complemented with the Plasmodium falciparum hexose transporter. Activity is measured by DNA content using SYBR green in vitro
# [3] = biological target: Glucose transporter (Leishmania mexicana) (UniProt O61059); experiment: ST_JUDE_LEISH: Cytotoxicity at 2uM final concentration against transgenic Leishmania Mexicana promastigotes LmGT2 that are glucose transport deficient and complemented with the L. Mexicana glucose transporter 2. Activity is measured by DNA content using SYBR green in vitro
# Solute carrier family 2, facilitated glucose transporter member 1 (Homo sapiens), sequence (P11166 whole entry): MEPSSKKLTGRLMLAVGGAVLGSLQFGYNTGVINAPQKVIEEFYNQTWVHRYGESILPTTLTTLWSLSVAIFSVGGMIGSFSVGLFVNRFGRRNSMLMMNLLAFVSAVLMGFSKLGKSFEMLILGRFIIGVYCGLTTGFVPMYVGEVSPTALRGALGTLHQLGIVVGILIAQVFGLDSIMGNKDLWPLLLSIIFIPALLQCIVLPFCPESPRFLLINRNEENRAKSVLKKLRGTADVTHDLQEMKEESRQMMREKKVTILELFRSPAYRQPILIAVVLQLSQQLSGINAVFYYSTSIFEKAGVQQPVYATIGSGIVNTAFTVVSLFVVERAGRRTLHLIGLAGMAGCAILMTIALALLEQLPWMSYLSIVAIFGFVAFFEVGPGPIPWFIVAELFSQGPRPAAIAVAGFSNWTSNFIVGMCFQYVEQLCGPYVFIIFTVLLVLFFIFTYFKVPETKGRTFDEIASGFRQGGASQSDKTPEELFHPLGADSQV
SMILES,inhibition [1],inhibition [2],inhibition [3]
O=C(NCCc1ccccc1)N(Cc1ccccc1-c1ccc(CNC2CCCC2)cc1)C1CCN(Cc2ccccc2)CC1,7.74%,7.15%,5.58%
CCNc1cc(C)nc(Nc2ccc(NC(=O)c3ccccc3Cl)cc2)n1,6.51%,8.33%,5.34%
O=C(Cc1ccccc1)NC(c1ccco1)c1cc(Cl)c2cccnc2c1O (stereo unspecified),-0.34%,-0.27%,-0.18%
CCc1cccc(-c2cc(N)n(C)c3nc(N)nc(=O)c2-3)c1,-0.01%,0.41%,-1.13%
O=C(Nc1ccc(OC(F)(F)F)cc1)Nc1ccc([N+](=O)[O-])cc1,1.82%,2.15%,1.9%
CN1CCCC(OC(=O)c2ccccc2)C1 (stereo unspecified),4.26%,3.71%,3.1%
c1ccc(C2CCC(N3CCC(N4CCCC4)CC3)CC2)cc1 (stereo unspecified),0.84%,-0.62%,1.54%
O=C1NC(=O)C(c2ccc(Cl)cc2)=C1Nc1cccc(S(=O)(=O)C(F)(F)F)c1,1.37%,0.65%,1.48%
CN1c2ccc([N+](=O)[O-])cc2C(C)(C)C12C=Cc1cc(Br)cc([N+](=O)[O-])c1O2 (stereo unspecified),2.03%,-0.39%,-0.71%
CC(=O)N(C)C1CCN(Cc2cccc(-c3ccc(-c4nc5cc(F)ccc5[nH]4)cc3)c2)C1 (stereo unspecified),3.46%,2.4%,3.15%
CC(C)(NCc1ccc(OC(F)(F)F)cc1)c1nc(-c2ccc(Cl)c(O)c2)c(-c2ccncc2)[nH]1,-0.58%,-0.36%,1.94%
CC(C)NC[C@@H](O)[C@H](Cc1ccccc1)NC(=O)c1cc2c3c(c1)c(C(C)C)cn3CCS(=O)(=O)N2C,2.21%,2.85%,2.8%
